The entries come from a sample that favours hits as a whole.
RGS4 inh: human RGS4 inhibition; Potency, µM (titrated, usually from 114 µM), without a hit: at the highest dose activity change, negative = inhibition, actives largely listed as inhibitors; 0.039% of 390,000 active; Transcreener GDP fluorescence polarization, RGS4-accelerated GTP hydrolysis; P49798; further: potency means the concentration at half of the fitted maximal effect; on the % scale 0 is the no-effect control and ±100 the full control effect; nearly all actives have a fitted effect of over 75% in size
Target sequence (P49798 whole entry, looked up): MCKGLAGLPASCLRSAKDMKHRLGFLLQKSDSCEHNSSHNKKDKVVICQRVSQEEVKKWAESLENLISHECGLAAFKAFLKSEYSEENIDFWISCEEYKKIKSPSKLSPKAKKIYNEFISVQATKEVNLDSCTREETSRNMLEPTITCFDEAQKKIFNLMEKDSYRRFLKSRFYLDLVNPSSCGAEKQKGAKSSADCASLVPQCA
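MLSMR compounds (23 nl, pin-transferred) preincubated 10 min at room temperature with a 500nM (2x) first reagent, then RGS4 at 900nM (2x) plus Transcreener GDP mix added; fluorescence polarization (620/688 nm) read before and after 90 min at 30 °C.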
LDHA block: blocks human lactate dehydrogenase A; purified LDHA, NADH/diaphorase-resazurin fluorescence; active compounds read low; activity change, % (values are at about 110 or 230 µM); 0.15% of 480,000 active; P00338; in the data active means activity change below about -30%; inconclusive means mostly about -25% to -30%;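 further: plate controls were DMSO wells for no effect and wells without enzyme for full effect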
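Enzyme activity of human lactate dehydrogenase 5 (2 nM; 0.06 mM NADH, 0.2 mM pyruvate, 5 min, RT) is measured via a resazurin/diaphorase fluorescence readout of residual NADH.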
ClpP mod: qHTS Assay for Activators of ClpP | 1.9% of 340,000 active | Potency, µM (doses to about 57.5 µM), without a hit: at the highest dose activity change, negative = active | purified B. subtilis ClpP, FRET peptide cleavage, 20 min | AID 651965, 2013; active means well fitted falling curve with a large enough effect; inconclusive means small, poorly fitted or top-dose-only effect; inactive means no such curve, though single readings can be large or run the other way; further: potency means the concentration at half of the fitted maximal effect; the source files actives as falling curves though it sought activators and does not explain the sign; nearly all actives have a fitted effect of over 65% in size
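ClpP 10 microg/mL final, pH 8 Tris/KCl buffer with BSA, glycerol, Tween-20; compound pinned in; FRET-FV substrate; RT 20 min; Ex320/Em430; ΔFRET vs ADEP 5.8 microM, DMSO, no enzyme.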
Mito fusion yeast: inhibitors of mitochondrial division or activators of mitochondrial fusion; S. cerevisiae fusion-defective mutant growth rescue, CellTiterGlo 48 h; Potency, µM (doses to about 46.1 µM), without a hit: top-dose growth rescue (activation), hits mostly activators; 0.23% of 320,000 active; AID 485298; further: potency means the concentration at half of the fitted maximal effect; % of control where 0% means no effect; nearly all actives have a fitted effect of over 45% in size
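Luminescent cell viability in 1536-well qHTS format served as the measure of rescued growth in ts fusion-mutant S. cerevisiae cultured on non-fermentable YPEG for 48 hours at 37C.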
mIDH1 inhibitor: human IDH1 R132H inhibition; IDH1-R132H enzyme, NADPH consumption, diaphorase/resazurin fluorescence; 0.093% of 390,000 active; O75874; Potency, µM (top dose mostly 76.6 µM), inactives show at the highest dose activity change, negative = inhibition, usual class: inhibitors; further: potency means the concentration at half of the fitted maximal effect; on the % scale 0 is the no-effect control and ±100 the full control effect; nearly all actives have a fitted effect of over 65% in size
Target sequence (O75874 whole entry R132H, stated change not applied): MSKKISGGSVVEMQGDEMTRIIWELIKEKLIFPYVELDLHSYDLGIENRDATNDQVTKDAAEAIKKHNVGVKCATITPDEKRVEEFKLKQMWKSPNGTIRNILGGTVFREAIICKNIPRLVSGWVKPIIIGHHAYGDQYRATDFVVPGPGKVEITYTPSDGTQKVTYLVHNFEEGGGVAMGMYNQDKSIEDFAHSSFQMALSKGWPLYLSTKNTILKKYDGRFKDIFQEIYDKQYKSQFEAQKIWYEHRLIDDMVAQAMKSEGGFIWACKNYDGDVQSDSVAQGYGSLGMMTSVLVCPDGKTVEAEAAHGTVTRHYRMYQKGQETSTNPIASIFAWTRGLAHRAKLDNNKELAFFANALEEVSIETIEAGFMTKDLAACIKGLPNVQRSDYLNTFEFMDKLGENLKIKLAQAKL
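IDH1-R132H (0.5 ug/mL dispensed) in pH 7.5 Tris buffer was preincubated 30 min with compound, then given a substrate mix of 0.016 mM NADPH and 2 mM alpha-KG for 80 min at room temperature; remaining NADPH was read by diaphorase/resazurin fluorescence.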
ASM inhibitor: human S-ASM enzyme inhibition | AID 504937 | placental ASM, HMU-PC fluorogenic substrate, 60 min | Potency, µM (doses to about 57.5 µM), for the others: top-dose activity change, negative = inhibition, usual class: inhibitors | 0.006% of 340,000 active | P17405; further: potency means the concentration at half of the fitted maximal effect
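Human placenta-derived ASM enzyme was preincubated with compound for 10 minutes at room temperature, then given fluorogenic substrate HMU-PC0 (9 uM final) for 60 minutes at 37 °C; a pH 10 stop preceded fluorescence reading at Ex 386/Em 447 nm.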
Starred values were filed as active, the others as inactive; i = inactive; ? = inconclusive; . = no result shown; ! = not active in a repeat. Unless noted, the call rests on the fitted dose curve; in most records, active means well fitted curve in the direction sought with a large enough effect; inconclusive means small, poorly fitted or top-dose-only effect, or another doubt; inactive means no such curve, though single readings can be large; an effect the other way counts as inactive or inconclusive.

SMILES	RGS4 inh	LDHA block	ClpP mod	Mito fusion yeast	mIDH1 inhibitor	ASM inhibitor
O=c1c2c3c(sc2nc(NCCO)n1CCc1ccccc1)CCCCC3	-10.7%	1.4	-1.2%	20µM*	-4.5%	-12.8%
Cc1oc(-c2nc(C#N)c(NC(C)C)o2)cc1S(=O)(=O)N(C)C	.	-1.7	.	.	.	.
CCOc1ccc(S(=O)(=O)Nc2ccccn2)c2ccccc12	-16.0%	-6.2	35.5µM*	1.1%	0.3%	0.6%
COc1ccccc1OC(C)C(=O)Nc1nc(-c2ccc(S(=O)(=O)N3CCOCC3)cc2)cs1 (stereo not given)	-26.2%	-2.1	-11.0%	4.1%	3.6%	-3.8%
C/C(=N/NC(=O)c1ccncc1)c1cc2ccc(O)cc2oc1=O	-15.0%	3.9	31.6µM*	0.8%	-1.2%	i
COc1ccccc1CNS(=O)(=O)c1cc(-c2cc(C(F)(F)F)on2)ccc1C	.	18.0	.	.	.	.
O=C(Nc1cccc(F)c1)C1CCN(C(=O)c2ccc(Cl)cc2)CC1	-10.0%	-1.7	25.1µM*	6.3%	4.6%	-0.8%
COc1ccc(-c2nc(CSCC(=O)NCCc3ccc(OC)c(OC)c3)c(C)o2)cc1	-29.9%	-1.7	-26.3%	.	7.5%	.
c1ccc(-c2ccccc2OCCCN2CCOCC2)cc1	3.6%	-30.1*	-2.7%	20µM*	5.5%	0.5%
Cc1cccc(OCCNC(=O)Cn2nc(C)c3ccccc3c2=O)c1	.	-0.5	.	.	.	.
CCOC(=O)c1sc(N)c(C#N)c1C	.	3.0	.	.	.	.
CCOc1ccc(C(=O)Nc2ccc(N3CCCC3)nc2)cc1OC	.	1.3	.	.	.	.
Cc1ccc(Cl)cc1N1CCN(C(=O)CSc2nnc3n2C(C)(C)Cc2ccccc2-3)CC1	6.6%	-8.5	-4.1%	15.8µM*	3.6%	-2.3%
COc1cccc(OC)c1C(=O)Nc1ccc(-c2nc3ccccc3o2)cc1	.	-0.2	.	.	.	.
O=C(NCC(=O)N1CCN(c2ncccn2)CC1)c1ccc(F)cc1	-20.8%	-7.9	14.1µM*	-2.8%	2.2%	-0.7%
CC(=O)NCc1ccc(C(=O)NCC2(c3ccccc3)CCCCC2)cc1	.	12.9	.	.	.	.
Cc1ccccc1NC(=O)C1CC(=O)N(c2ccccc2F)C1 (stereo not given)	11.7%	-4.1	14.1µM*	-9.1%	6.0%	-1.2%
CCNc1c(NC(=O)Nc2ccccc2OCC)c(=O)oc2ccccc12	.	-6.8	.	.	.	.
N#CC1=C(N)SC(N)=C(C#N)C1CCc1ccccc1	-31.5%	5.0	31.6µM*	-2.2%	-2.5%	4.7%
CC(C(=O)c1ccc(Cl)cc1)C1(O)C(=O)Nc2ccc(Br)cc21 (stereo not given)	.	-16.4	.	.	.	.
COc1cccc(OC)c1C(=O)Nc1ccc(-c2nc3ncccc3o2)cc1	-0.6%	-5.5	28.2µM*	.	-13.2%	.
CN(c1ccccc1)S(=O)(=O)c1ccc(NC(=O)c2ccc(-c3ccccc3)cc2)cc1	-21.5%	1.6	25.1µM*	-0.7%	7.3%	-0.5%
Cc1c(C(=O)Nc2ccc3c(c2)OCCO3)sc2ncnc(N3CCCCC3C)c12 (stereo not given)	-8.0%	-0.9	-1.2%	11.2µM*	0.0%	-13.4%
CCC(C(=O)NCc1cccc(OC)c1)n1nc(C)n2c(cc3sccc32)c1=O (stereo not given)	.	-7.7	.	.	.	.
CCCOc1ccc(-c2c(=O)n(OCc3ccc([N+](=O)[O-])cc3)c3ccccc3[n+]2[O-])cc1	-3.5%	-2.4	28.2µM*	-1.9%	3.8%	20.8%
SMILES	RGS4 inh	LDHA block	ClpP mod	Mito fusion yeast	mIDH1 inhibitor	ASM inhibitor
CC(NC(=O)c1ccccc1Br)C1CC2CCC1C2 (stereo not given)	18.4%	-3.2	.	.	0.0%	-0.1%
CCCCn1c(N)c(N(CCC(C)C)C(=O)CCCc2nc3ccccc3s2)c(=O)[nH]c1=O	-17.6%	-1.2	-1.7%	-1.3%	12.0%	20.9%
COc1cccc(OCc2cc(C3Nc4ccccc4C(=O)N3c3ccccc3)ccc2OC)c1 (stereo not given)	-22.7%	1.2	4.0%	.	.	.
COc1cc(C#N)ccc1OCc1ccccc1C#N	.	1.1	.	.	.	.
Cc1cc(NC(=O)COC(=O)c2n[nH]c3ccccc23)no1	11.7%	-10.1	11.2µM*	-3.7%	1.1%	5.3%
CCC(C)(C)n1nnnc1C(c1cc2cc3c(cc2[nH]c1=O)OCO3)N1CCN(C)CC1 (stereo not given)	10.6%	-0.3	8.91µM*	1.3%	6.9%	270.3%
N#CC1=C(N)C(C#N)(C#N)C(c2cccnc2)C2CCCC=C12 (stereo not given)	.	.	.	-2.4%	.	.
COC(=O)c1ccc(NC2CC(=O)N(c3ccccc3C)C2=O)cc1 (stereo not given)	-10.6%	-4.0	1.3%	-6.7%	-5.2%	-0.2%
Cn1c(=O)c2c(ncn2CC(=O)NC(=O)NC2CCCC2)n(C)c1=O	.	-33.8*	.	.	.	.
COc1ccc(-c2nc(CSCC(=O)NCCC(C)C)c(C)o2)cc1OC	7.1%	-3.5	28.2µM*	.	-2.8%	.
C/C(=N/Nc1ccc(S(N)(=O)=O)cc1[N+](=O)[O-])c1ccccc1Br	.	-2.5	.	.	.	.
Cn1c(=O)c2nc(SCc3ccccc3F)n(C)c2n(C)c1=O	.	4.3	.	.	.	.
CC(C)Cn1cnc2c1c(=O)n(CC(O)COc1ccc3ccccc3c1)c(=O)n2CC(C)C (stereo not given)	.	3.4	.	.	.	.
NCc1c(O)ccc2ccccc12	.	.	.	-38.1%	.	.
Cc1ccc(S(=O)(=O)NCCC(=O)OCC(=O)N2CCCC2=O)cc1	-1.5%	-8.9	-1.4%	-6.3%	-10.1%	3.3%
CCN(CC)S(=O)(=O)c1ccc(NC(=O)c2cc(-c3cccs3)nc3ccccc23)cc1	9.3%	-6.5	28.2µM*	-5.1%	-0.7%	63.8%
O=C1NC(=S)S/C1=C\c1cc(Cl)ccc1Cl	?	-31.0*	-9.9%	.	5.5%	1.6%
CSc1sc(C(=O)N2CCc3ccccc32)cc1S(=O)(=O)C(C)C	8.1%	-2.3	31.6µM*	-0.8%	7.0%	.
COc1ccc(-c2sc3ccc(N4CCOCC4)cc3c2C#CC2(O)CCCCC2)cc1	4.5%	0.7	25.1µM*	.	-13.3%	68.3%
CCOc1ccc(CNC(=O)c2ccc3c(c2)c(C)c(C)n3Cc2ccc(Cl)cc2)cc1	12.0%	-2.9	15.8µM*	.	-2.1%	.
CCC(=NCc1ccccc1)C1=C(O)C(C(=O)OC)C(C)(C)CC1=O (stereo not given)	-15.5%	-1.6	3.16µM*	4.2%	8.5%	-2.8%
COc1ccc(N2CCN(C(=O)CSc3nnc4n3C(C)(C)Cc3ccccc3-4)CC2)cc1	-0.3%	-2.8	-0.1%	-1.3%	3.8%	-0.1%
COc1ccc(C2Nc3ccccc3C(=O)N2c2ccc(C)cc2)cc1Cn1cc([N+](=O)[O-])cn1 (stereo not given)	7.7%	-8.2	-9.5%	4.6%	3.9%	-7.5%
COc1ccccc1Nc1nc2c(S(=O)(=O)c3ccc(C(C)C)cc3)nnn2c2ccsc12	-17.1%	3.5	-12.5%	.	0.0%	.
